These results are taken from PubChem BioAssay (NCI).

Test systems include NCI-H322M lung; HOP-92 NSCLC; NCI-H522 lung; RXF 393 renal; SK-MEL-5 melanoma; SK-MEL-28 melanoma; ACHN renal; CCRF-CEM leukemia; SR leukemia; OVCAR-4 ovarian; BT-549 breast; MDA-MB-435 melanoma; SW-620 colon; MCF7 breast; HCC-2998 colon; KM12 colon; T-47D breast; HCT-116 colon.
Holding throughout (assay): NCI-60 one-dose screen, 48 h (100 = growth as untreated, 0 = no growth, -100 = all killed)
Common to all, as to settings: 10 µM

This is part of a sample that, as a whole, favours compounds with a hit. Of some 83,000 tested, about 20% had one in any assay.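 Each cell line was grown in a 96-well plate and treated with one concentration of compound for 48 hours. Values below 10 were considered active.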 Values without a mark were called inactive. The source made the active and inactive calls.

For `O=[N+]([O-])c1cccc(-c2nnc3c(/C=C/c4ccccc4O)nc4ccccc4n23)c1`, the growth with NCI-H322M lung was 55.8%; with HOP-92 NSCLC, 51.2%; in the experiment with NCI-H522 lung, 55.3%; in the experiment with RXF 393 renal it was 52.6%; in the experiment on SK-MEL-5 melanoma it was 19.6%; with SK-MEL-28 melanoma, 38.2%. The growth in the experiment on ACHN renal is 35.8%; in the experiment with CCRF-CEM leukemia, 47.5%; in the experiment with SR leukemia it was 51.8%; with OVCAR-4 ovarian, 68.4%; in the experiment with BT-549 breast it was 62.6%; in the experiment on MDA-MB-435 melanoma, 40.7%. In addition, the growth was 41.7% in the experiment on SW-620 colon, 22.1% in the experiment on MCF7 breast, 53.8% with HCC-2998 colon and 37.5% with KM12 colon.

`Cc1ccc(S(=O)(=O)N2CCN(S(=O)(=O)c3oc(-c4ccccc4)nc3C#N)CC2)cc1`: the growth is 93% with HOP-92 NSCLC; 64.1% in the experiment on NCI-H522 lung; 87.6% with RXF 393 renal; 78.2% in the experiment on SK-MEL-28 melanoma; 69.4% in the experiment on ACHN renal; 75.7% in the experiment on CCRF-CEM leukemia. The growth in the experiment on OVCAR-4 ovarian is 71.8%; in the experiment on T-47D breast it was 60.8%; in the experiment on BT-549 breast, 76.1%; with MDA-MB-435 melanoma, 77.6%; in the experiment on SW-620 colon, 90%; in the experiment on MCF7 breast, 47.6%. Also, the growth in the experiment with HCT-116 colon was 84.6%; in the experiment with HCC-2998 colon, 106%; in the experiment with KM12 colon, 82.5%.

As for `Cc1ccc(COc2ccc(NC(=O)Nc3ccc(Cl)c(C(F)(F)F)c3)cc2)cc1`, the growth in the experiment with NCI-H522 lung is 44.9%; in the experiment with RXF 393 renal, 75.5%; in the experiment on SK-MEL-5 melanoma, 79.9%; in the experiment on CCRF-CEM leukemia it was 60.7%; with OVCAR-4 ovarian, 66.4%; in the experiment on T-47D breast it was 33.7%. Moreover, the growth in the experiment with BT-549 breast was 74.4%; in the experiment on MDA-MB-435 melanoma, 86.1%; in the experiment on SW-620 colon, 86.5%; in the experiment with MCF7 breast it was 41.6%; with HCC-2998 colon it was 83.7%.

For the compound `CCOc1ccc(/C=N/NC(=O)Cn2nc(Cc3ccc(OC)cc3)c3onc(C)c3c2=O)cc1`, the growth in the experiment with HOP-92 NSCLC is -25.7% (active); with RXF 393 renal it was -65.6% (active); in the experiment with SK-MEL-5 melanoma, 89.2%; in the experiment on SK-MEL-28 melanoma, 11.5%; in the experiment with CCRF-CEM leukemia, 17.9%; with OVCAR-4 ovarian, 10.1%. In addition, the growth in the experiment with T-47D breast was 16.3%; with BT-549 breast, 23.7%; with MDA-MB-435 melanoma, 50.5%; in the experiment on SW-620 colon, 23%; with MCF7 breast, 27.9%; in the experiment on HCC-2998 colon, -11.5% (active).

In the case of `COc1cc(-c2nc3ccc(C)cc3[nH]2)ccc1OCc1nnc(-c2ccccc2Br)o1`, the growth with HOP-92 NSCLC was 84.3%; with NCI-H522 lung, 64%; with RXF 393 renal it was 1.93% (active); in the experiment on CCRF-CEM leukemia it was 19.4%; in the experiment with OVCAR-4 ovarian it was 80.7%; with T-47D breast, 28%. Moreover, the growth with BT-549 breast was 55.7%; in the experiment on MDA-MB-435 melanoma, 85.4%; in the experiment on SW-620 colon, 91.9%; in the experiment on MCF7 breast, 44.4%; in the experiment on HCT-116 colon it was 61%; with HCC-2998 colon, 77.2%.

On to `O=C(O)CCN1C(=O)/C(=C/C=C/c2ccc([N+](=O)[O-])o2)SC1=S`, for which the growth is 31% in the experiment on NCI-H322M lung and 0.111% (active) in the experiment on SR leukemia.

Consider `COc1cc(C2CC(c3ccc(Oc4ccc(Cl)cc4)cc3)=NN2c2nc(-c3ccc(Cl)cc3)c(C#N)c(N3CCOCC3)n2)cc(OC)c1OC` (stereo not drawn), for which the growth with RXF 393 renal is 107%; in the experiment with SK-MEL-5 melanoma, 97.8%; in the experiment with CCRF-CEM leukemia it was 111%; with OVCAR-4 ovarian it was 103%; with BT-549 breast, 116%; in the experiment on MDA-MB-435 melanoma it was 94.2%. Moreover, the growth with SW-620 colon was 101%; with MCF7 breast it was 84.6%; in the experiment on HCC-2998 colon, 100%; in the experiment on KM12 colon, 101%.

For the compound `O=C(CN1CCN(c2ncnc3c2cnn3-c2ccccc2)CC1)Nc1ccc(Br)cc1`, the growth with HOP-92 NSCLC was 74.6%; in the experiment with RXF 393 renal, 76%; with SK-MEL-5 melanoma, 9.44% (active); with CCRF-CEM leukemia, 61.6%; in the experiment with SR leukemia, 40.3%; with OVCAR-4 ovarian, 56.5%. Moreover, the growth with BT-549 breast was 50%; with MDA-MB-435 melanoma, 53.2%; in the experiment on SW-620 colon it was 78.1%; in the experiment with MCF7 breast, 36.8%; in the experiment on HCT-116 colon, 52.5%; with HCC-2998 colon, 78.8%.

Regarding `O=C1S/C(=C\c2ccc([N+](=O)[O-])cc2)C(=O)N1CCN1CCCCC1`, the growth in the experiment on HOP-92 NSCLC is 146%; in the experiment on RXF 393 renal, 132%; with CCRF-CEM leukemia, 116%; in the experiment on SR leukemia it was 111%; in the experiment with OVCAR-4 ovarian it was 111%; in the experiment with BT-549 breast, 118%. Further, the growth in the experiment on MDA-MB-435 melanoma was 102%; in the experiment on SW-620 colon, 113%; with MCF7 breast, 94.2%; in the experiment on HCT-116 colon it was 105%; in the experiment on HCC-2998 colon it was 104%; with KM12 colon, 105%.

As to `COc1ccc(C(=O)COc2ccc(NC(=O)Nc3ccccc3)cc2)cc1`, the growth in the experiment on RXF 393 renal was 82.8%; in the experiment on CCRF-CEM leukemia it was 91%; with SR leukemia, 80.6%; in the experiment on OVCAR-4 ovarian it was 87.2%; with BT-549 breast, 76.2%; in the experiment on MDA-MB-435 melanoma it was 89.4%. Also, the growth with SW-620 colon is 101%; in the experiment with MCF7 breast, 67.2%; with HCC-2998 colon, 105%; in the experiment on KM12 colon, 91.6%.

Consider `COc1ccc(Cn2cc(C#N)c(N)c2C(C)=O)c(OC)c1`, for which the growth is 85.7% in the experiment on HOP-92 NSCLC; 104% with NCI-H522 lung; 107% in the experiment on RXF 393 renal; 105% in the experiment with CCRF-CEM leukemia; 106% with SR leukemia; 110% in the experiment with OVCAR-4 ovarian. For the same compound, the growth in the experiment with BT-549 breast is 107%; in the experiment on MDA-MB-435 melanoma it was 108%; with SW-620 colon, 106%; in the experiment with MCF7 breast, 101%; in the experiment with HCT-116 colon it was 99.2%; in the experiment with HCC-2998 colon, 106%.

For the compound `Cn1cc(-c2cc(N)n3nc(-c4cn(C)c5ccccc45)cc3n2)c2cc(F)ccc21`, the growth is -78.4% (active) in the experiment on HOP-92 NSCLC; -76.3% (active) in the experiment with RXF 393 renal; -87.9% (active) with SK-MEL-5 melanoma; -80.4% (active) with SK-MEL-28 melanoma; -89.4% (active) in the experiment with ACHN renal; -9.43% (active) in the experiment with CCRF-CEM leukemia. The growth with SR leukemia was 9.63% (active); in the experiment with OVCAR-4 ovarian, -38.2% (active); in the experiment with BT-549 breast, -69.9% (active); with MDA-MB-435 melanoma, -81.1% (active); in the experiment on SW-620 colon it was -54.4% (active); in the experiment on MCF7 breast it was -56.2% (active). Besides, the growth in the experiment on HCT-116 colon is -92.1% (active); in the experiment on HCC-2998 colon, -80.5% (active).
